According to PubChem BioAssay (NCATS):
Records with an inconclusive call do not appear. Activity calls are given as the source filed them. Unless noted, calls come from the whole dose curve; as a rule, active = well fitted curve in the direction sought with a large enough effect; inconclusive = small, poorly fitted or top-dose-only effect, or another doubt; inactive = no such curve, though single readings can be large; an effect the other way counts as inactive or inconclusive.

Assays:
[1] = biological target: T1, Hexokinase-4 (Homo sapiens) + Glucokinase regulatory protein (Homo sapiens) (UniProt P35557+Q14397); experiment: qHTS assay for inhibitors of recombinant human GCK-GKRP interaction: ADP-Glo assay (AID 743206);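 note: plate controls were DMSO plus enzyme for no effect and no enzyme for full effect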
Outline: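 GST-GCK and FLAG-GKRP (15 nM each in the dispensed mix, with 2 uM S6P) react with 0.4 mM ATP and 5 mM glucose (final) in Hepes pH 7.6 for 60 min at room temperature. ADP is measured by ADP-Glo luminescence.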

[2] = biological target: T1, Hexokinase-4 (Homo sapiens) + Glucokinase regulatory protein (Homo sapiens); experiment: qHTS assay for inhibitors of recombinant human GCK-GKRP interaction: HTRF assay (AID 743207);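 note: 0% = DMSO with GCK present and -100% = DMSO wells lacking GCK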
Outline: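 Titration screening format: recombinant GST-GCK and FLAG-GKRP at 5 nM, S6P at 2 uM, labelled anti-tag antibodies, 60 min at RT, dual-wavelength HTRF readout.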

[3] = qHTS Assay for Identifying Gametocytocidal Compounds (AID 743244);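 note: % is set by controls: 0 for no effect and ±100 for the full control effect; actives lower the fluorescent signal which means gametocytes are killed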; conditions: P. falciparum 3D7 stage III-V gametocytes, alamarBlue, 72 h; max response: stronger effect = lower value
Outline: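 Using 20,000 stage III–V 3D7 gametocytes per well, compounds were incubated 72 h under 37 °C/5% CO2. Viability was then assessed by 24 h alamarBlue reduction, measured fluorometrically at 525/598 nm.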

[4] = Natriuretic polypeptide receptor (hNpr1) antagonism - Pilot counterscreen GloSensor control cell line (AID 1347045; calls by dose curve; note: series mostly up to about 38 µM; % is set by controls: 0 for no effect and ±100 for the full control effect)
Outline: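 HEK293 cells carrying the GloSensor cGMP sensor (GIP/pGS-40F) were loaded with 2% GloSensor reagent for 2 h, exposed to compounds for 30 min, and then stimulated with 50 uM sodium nitroprusside for 20 min at room temperature.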

[5] = NS1 protein of Zika virus - qHTS assay to identify small molecule inhibitors in human HEK 293 cells (AID 1347053);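 note: series mostly up to about 46 µM; plate controls were infected untreated cells for no effect and uninfected cells for full effect; nearly all actives have a fitted effect of over 55% in size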
Outline: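 Following 20 h seeding, HEK 293 cells took compound, then 1 h later ZIKV MR766 (MOI = 0.5). Incubation ran 24 h at 37 C before TR-FRET detection of NS1; a drop in signal indicates inhibition.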

[6] = biological target: T2, Tyrosine-protein phosphatase non-receptor type substrate 1 (Homo sapiens) + Leukocyte surface antigen CD47 (Homo sapiens) (UniProt P78324+Q08722); experiment: CD47-SIRPalpha protein protein interaction - LANCE assay qHTS validation (AID 1347057; active = well fitted curve in the direction sought with a large enough effect in the signal ratio, with a control signal flat, not every such curve was filed as active; the % refers to the signal ratio; note: series mostly up to about 38 µM; 0% is about no effect)
Outline: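 First, His-tagged CD47 and Eu-labelled anti-His antibody met the compound for 30 min; next, site-specifically biotinylated SIRPalpha was added for 30 min; finally streptavidin-APC was added before reading the TR-FRET ratio.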

[7] = biological target: T2, Tyrosine-protein phosphatase non-receptor type substrate 1 (Homo sapiens) + Leukocyte surface antigen CD47 (Homo sapiens); experiment: CD47-SIRPalpha protein protein interaction - HTRF assay qHTS validation (AID 1347058; active = well fitted curve in the direction sought with a large enough effect in the signal ratio, not every such curve was filed as active; the % refers to the signal ratio; note: series mostly up to about 38 µM; 0% is about no effect)
Outline: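 TR-FRET read (Ch1/Ch2 ratio) of soluble extracellular CD47 and Avi-biotinylated SIRPalpha domains in PBS pH 7.4 with 0.05% IGEPAL; 7-point compound titration. Sequential 30 min room-temperature steps; non-biotinylated SIRPalpha as control inhibitor.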

[8] = biological target: T2, Tyrosine-protein phosphatase non-receptor type substrate 1 (Homo sapiens) + Leukocyte surface antigen CD47 (Homo sapiens); experiment: CD47-SIRPalpha protein protein interaction - Alpha assay qHTS validation (AID 1347059);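 note: bead proximity luminescence from CD47 binding SIRPalpha after compound preincubation with SIRPalpha; % is set by controls: 0 for no effect and ±100 for the full control effect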
Outline: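 Soluble extracellular domains: Avi-tag biotinylated SIRPalpha (25 nM) preincubated 30 min RT with compound, then 6His-CD47 (12.5 nM) 30 min; Ni-NTA acceptor and streptavidin donor beads (10 ug/mL) 30 min, AlphaScreen read. PBS pH 7.4, 0.05% IGEPAL.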

[9] = tested on: Zika virus NS2B-NS3 protease; experiment: Primary screen GU AMC qHTS for Zika virus inhibitors (AID 1347154);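 note: 0% = no-inhibitor control and -100% = no-enzyme control; nearly all actives have a fitted effect of over 70% in size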
Outline: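 Unlinked Zika NS2B hydrophilic domain/NS3 protease domain noncovalent complex (25 nM final) in 10 mM Tris-HCl pH 8.0, 0.01% Tween 20, with AMC peptide substrate. Fluorescence (ex 340, em 450 nm) change over 15 min, room temperature; percent inhibition fitted to 4-parameter Hill equation.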

[10] = qHTS to identify inhibitors of the type 1 interferon - major histocompatibility complex class I in skeletal muscle: primary screen against the NCATS LOPAC collection (AID 1347405);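 note: lytic HiBiT luminescence reporting HLA-B protein level; % is set by controls: 0 for no effect and ±100 for the full control effect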
Outline: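 Immortalized human C25cl48 myoblasts with HiBiT knocked into endogenous HLA-B*08:01 were stimulated with 4.0 ng/ml IFN-beta and given compounds in a 7-point, 1:4.3 titration from 46 uM final; after 24 hrs, lytic HiBiT luminescence was read.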

[11] = qHTS for inhibitors of adenylyl cyclases using a fission yeast platform: a pilot screen against the NCATS LOPAC library (AID 1347410);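 note: plate controls were DMSO vehicle for no effect and DPI positive control for full effect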
Outline: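 Inhibition of GNAS-stimulated AC9 activity in S. pombe was inferred from derepression of a PKA-repressed fbp1-GFP reporter, measured as cytometric fluorescence after 18 h at 30C with compounds at up to 57 µM.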

[12] = Validation qHTS assay for inhibitors of Activation Induced Cytidine Deaminase (AID): UDG Counterscreen signal (AID 1347427); note: 0% is about no effect
Outline: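 Counterscreen read of UDG activity (2 U/mL, 4/3x) in the FRET deamination format with AID (1 uM, 4/3x), DJC20/DJC23 substrates (250 nM, 4x), 4 h at room temperature. NaOH stop, fluorescence at 560 ex/665 em.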

[13] = biological target: Single-stranded DNA cytosine deaminase (Homo sapiens) (UniProt Q9GZX7); experiment: Validation qHTS assay for inhibitors of Activation Induced Cytidine Deaminase (AID): AID signal (AID 1347429); note: % is set by controls: 0 for no effect and ±100 for the full control effect
Outline: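 AID and UDG were combined and compounds added at final up to 114 uM, then DJC20/DJC23 FRET substrate was added for 4 hr at room temperature. NaOH was then added for 30 min before fluorescence was read at 540/590 nm.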

[14] = biological target: Calcium and integrin-binding protein 1 (Homo sapiens) (UniProt Q99828); experiment: Validation qHTS for Identification of Calcium Integrin Binding protein 1 (CIB1) Competitor (AID 1508618); note: % is set by controls: 0 for no effect and ±100 for the full control effect
Outline: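 Displacement of FITC-alphaIIb peptide (100 nM) from CIB1-GST (1 uM) is monitored by polarization in quantitative HTS format; buffer carries 5 mM CaCl2 and 125 mM NaCl at pH 7.4, incubations are at room temperature.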

[15] = Primary qHTS for small molecule stabilizers of the endoplasmic reticulum resident proteome: Secreted ER Calcium Modulated Protein (SERCaMP) assay (AID 1508630); note: % is set by controls: 0 for no effect and ±100 for the full control effect
Outline: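 GLuc-SERCaMP-expressing SH-SY5Y cells, pretreated 16 h with compound, are challenged with thapsigargin to empty ER calcium stores; after 4 h, coelenterazine is added directly to the medium and luminescence is imaged.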

[16] = biological target: N-terminal Xaa-Pro-Lys N-methyltransferase 1 (Homo sapiens) (UniProt Q9BV86); experiment: Confirmatory qHTS for Inhibitors of N-terminal methyltransferase 1 (NTMT1): MTaseGlo Assay (AID 1645874); note: potency is the fitted concentration of half-maximal effect; nearly all actives have a fitted effect of over 65% in size
Outline: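 Preincubation of NTMT1 (125 nM) plus SAM (100 uM) with test compounds lasted 15 min; methylation of 1 uM SPKRIA then proceeded 30 min in the dark at room temperature. Luciferase signal reported SAH produced.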

[17] = biological target: Metallo-beta-lactamase type 2 (Klebsiella pneumoniae) (UniProt C7C422); experiment: qHTS to identify inhibitors of the New Delhi Metallo-beta-lactamase (NDM): assay validation screen against the NCATS LOPAC Collection (AID 1794843)
Outline: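 Enzyme 2 nM final, 50 mM HEPES pH 7.0, 1 uM ZnSO4, 0.01% Tween20; cpds in DMSO, preincub w/ enzyme; + nitrocefin (50 uM stock); A485 at plateau; no-enzyme column as blank.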

[18] = biological target: Glutathione peroxidase 1 (Homo sapiens) (UniProt P07203); experiment: Primary qHTS Assay for Inhibitors of Recombinant Selenoprotein Glutathione Peroxidase 1 (GPX1) (AID 1845191); note: nearly all actives have a fitted effect of over 65% in size
Outline: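 Recombinant GPX1 (10 nM final) was preincubated with compound for 30 min at room temperature, then reacted with 1 mM GSH, 0.5 mM CHP, 0.5 mM NADPH and 100 nM glutathione reductase; NADPH fluorescence (340/450 nm) was read at 0 and 15 min.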

[19] = biological target: Phospholipid hydroperoxide glutathione peroxidase GPX4 (Homo sapiens) (UniProt P36969); experiment: Primary qHTS Assay for Inhibitors of Recombinant Selenoprotein Glutathione Peroxidase 4 (GPX4) (AID 1845192); conditions: outcome: dose series up to 50 µM unless noted; note: nearly all actives have a fitted effect of over 65% in size
Outline: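 GR-coupled readout: 100 nM GR, 1 mM GSH, 0.5 mM NADPH; NADPH fluorescence (ex 340/em 450 nm) read at t=0 and after 15 min RT. GPX4 200 nM, preincubated 30 min with compound; substrate 0.5 mM CHP.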

T2 sequence (P78324 whole entry, looked up): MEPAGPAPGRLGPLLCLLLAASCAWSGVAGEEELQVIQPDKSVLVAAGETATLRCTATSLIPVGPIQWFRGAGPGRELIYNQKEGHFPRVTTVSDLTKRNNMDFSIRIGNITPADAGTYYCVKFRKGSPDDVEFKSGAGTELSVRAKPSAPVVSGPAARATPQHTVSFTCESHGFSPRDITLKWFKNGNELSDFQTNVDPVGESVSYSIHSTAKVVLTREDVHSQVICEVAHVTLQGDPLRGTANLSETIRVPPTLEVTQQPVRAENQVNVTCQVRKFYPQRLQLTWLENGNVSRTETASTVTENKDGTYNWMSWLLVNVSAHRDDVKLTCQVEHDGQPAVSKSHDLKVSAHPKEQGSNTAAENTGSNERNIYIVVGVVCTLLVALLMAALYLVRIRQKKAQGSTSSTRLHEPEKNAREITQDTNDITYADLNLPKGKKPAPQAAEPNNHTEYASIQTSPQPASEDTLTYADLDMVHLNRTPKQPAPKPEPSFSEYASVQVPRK
T2 sequence (Q08722 whole entry, looked up): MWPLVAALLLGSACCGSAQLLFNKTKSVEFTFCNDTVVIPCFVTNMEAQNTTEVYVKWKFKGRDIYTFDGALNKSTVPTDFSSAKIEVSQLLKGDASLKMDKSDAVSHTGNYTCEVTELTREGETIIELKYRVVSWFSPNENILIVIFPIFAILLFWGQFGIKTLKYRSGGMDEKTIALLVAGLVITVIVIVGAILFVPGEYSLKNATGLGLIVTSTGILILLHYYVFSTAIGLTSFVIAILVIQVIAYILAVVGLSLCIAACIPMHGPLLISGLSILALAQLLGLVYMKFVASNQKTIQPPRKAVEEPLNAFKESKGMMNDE
T1 sequence (P35557 whole entry, looked up): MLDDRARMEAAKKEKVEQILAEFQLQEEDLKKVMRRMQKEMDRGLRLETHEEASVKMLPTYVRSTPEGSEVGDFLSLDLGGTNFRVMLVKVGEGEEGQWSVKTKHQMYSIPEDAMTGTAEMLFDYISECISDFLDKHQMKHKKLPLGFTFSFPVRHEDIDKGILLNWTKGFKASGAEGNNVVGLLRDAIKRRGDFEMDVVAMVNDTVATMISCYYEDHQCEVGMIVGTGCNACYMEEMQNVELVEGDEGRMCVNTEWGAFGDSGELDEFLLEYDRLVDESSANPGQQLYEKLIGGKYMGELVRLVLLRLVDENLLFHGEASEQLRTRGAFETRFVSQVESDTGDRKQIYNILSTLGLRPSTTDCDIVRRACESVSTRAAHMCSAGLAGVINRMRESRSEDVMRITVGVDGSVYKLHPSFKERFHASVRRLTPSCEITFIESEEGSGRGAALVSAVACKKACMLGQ
T1 sequence (Q14397 whole entry, looked up): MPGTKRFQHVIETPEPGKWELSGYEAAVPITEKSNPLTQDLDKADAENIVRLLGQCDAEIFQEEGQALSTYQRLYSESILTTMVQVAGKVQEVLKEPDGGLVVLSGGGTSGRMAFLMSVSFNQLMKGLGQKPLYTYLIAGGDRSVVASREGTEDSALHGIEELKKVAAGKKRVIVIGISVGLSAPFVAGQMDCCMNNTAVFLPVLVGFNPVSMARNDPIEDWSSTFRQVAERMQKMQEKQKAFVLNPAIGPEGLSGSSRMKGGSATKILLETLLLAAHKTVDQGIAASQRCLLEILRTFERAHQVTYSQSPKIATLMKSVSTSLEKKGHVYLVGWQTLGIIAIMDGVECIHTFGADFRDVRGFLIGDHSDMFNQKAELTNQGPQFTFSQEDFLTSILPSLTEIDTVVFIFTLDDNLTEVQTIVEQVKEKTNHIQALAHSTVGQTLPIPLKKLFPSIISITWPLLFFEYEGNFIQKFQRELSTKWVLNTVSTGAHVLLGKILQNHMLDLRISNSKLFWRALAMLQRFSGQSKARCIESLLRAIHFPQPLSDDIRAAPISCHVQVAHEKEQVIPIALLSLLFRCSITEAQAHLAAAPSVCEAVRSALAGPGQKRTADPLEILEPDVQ
Chain of N-terminal Xaa-Pro-Lys N-methyltransferase 1 (Homo sapiens) (Q9BV86 whole entry, looked up): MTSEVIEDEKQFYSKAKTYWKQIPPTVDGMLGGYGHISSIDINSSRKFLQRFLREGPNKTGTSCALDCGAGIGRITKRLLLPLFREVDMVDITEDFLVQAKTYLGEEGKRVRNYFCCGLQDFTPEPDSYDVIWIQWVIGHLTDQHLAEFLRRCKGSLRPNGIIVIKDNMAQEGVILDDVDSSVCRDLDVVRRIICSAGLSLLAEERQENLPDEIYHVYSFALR
Chain of Glutathione peroxidase 1 (Homo sapiens) (P07203 whole entry, looked up): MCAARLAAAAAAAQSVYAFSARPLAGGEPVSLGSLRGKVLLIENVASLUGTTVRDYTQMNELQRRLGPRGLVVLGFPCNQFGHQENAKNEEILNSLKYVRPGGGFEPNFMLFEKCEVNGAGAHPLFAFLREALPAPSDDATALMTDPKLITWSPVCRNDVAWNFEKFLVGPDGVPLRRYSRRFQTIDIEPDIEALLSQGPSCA
Chain of Metallo-beta-lactamase type 2 (Klebsiella pneumoniae) (C7C422 whole entry, looked up): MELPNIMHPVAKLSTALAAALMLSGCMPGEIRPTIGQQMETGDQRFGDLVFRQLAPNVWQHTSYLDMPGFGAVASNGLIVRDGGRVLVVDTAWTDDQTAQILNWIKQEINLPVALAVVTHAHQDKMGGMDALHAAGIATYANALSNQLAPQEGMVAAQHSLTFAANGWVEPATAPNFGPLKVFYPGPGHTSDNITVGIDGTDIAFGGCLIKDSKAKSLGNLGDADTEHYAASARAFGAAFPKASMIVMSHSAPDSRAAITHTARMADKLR
Chain of Phospholipid hydroperoxide glutathione peroxidase GPX4 (Homo sapiens) (P36969 whole entry, looked up): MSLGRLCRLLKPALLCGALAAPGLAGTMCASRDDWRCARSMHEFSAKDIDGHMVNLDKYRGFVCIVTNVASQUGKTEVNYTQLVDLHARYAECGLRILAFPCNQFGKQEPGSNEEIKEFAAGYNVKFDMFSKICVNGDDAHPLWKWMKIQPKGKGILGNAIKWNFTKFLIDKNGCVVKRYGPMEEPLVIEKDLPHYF
Chain of Single-stranded DNA cytosine deaminase (Homo sapiens) (Q9GZX7 whole entry, looked up): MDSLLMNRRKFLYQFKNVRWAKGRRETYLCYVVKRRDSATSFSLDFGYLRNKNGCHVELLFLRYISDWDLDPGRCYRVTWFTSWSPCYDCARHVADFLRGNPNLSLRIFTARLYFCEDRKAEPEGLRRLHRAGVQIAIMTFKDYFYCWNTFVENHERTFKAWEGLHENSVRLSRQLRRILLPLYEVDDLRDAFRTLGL
Chain of Calcium and integrin-binding protein 1 (Homo sapiens) (Q99828 whole entry, looked up): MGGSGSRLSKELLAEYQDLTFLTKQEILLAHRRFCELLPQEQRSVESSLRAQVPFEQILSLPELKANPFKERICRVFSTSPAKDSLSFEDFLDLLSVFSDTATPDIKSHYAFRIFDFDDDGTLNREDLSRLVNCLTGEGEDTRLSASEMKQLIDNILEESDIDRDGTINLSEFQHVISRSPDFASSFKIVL

Cc1cccc(/C=C/c2ccccc2)n1
active: Potency [16] 27.4 µM
inactive: outcome [1] | outcome [2] | max response [3] 6.48% | Potency [4] | outcome [5] | outcome [6] | outcome [7] | Potency [8] | Potency [9] | Potency [10] | outcome [11] | outcome [12] | Potency [13] | outcome [14] | Potency [15] | Potency [17] | Potency [18] | Potency [19]
